Out of some 310,000 compounds screened, about 1,200 (0.39%) were called active. How the calls were made is not given here. Not all results are given here. Potency and affinity values are given separately.
Target: Large T antigen (Simian virus 40) (UniProt P03070)
Assay: TAg ATPase/helicase activity blockers – biochemical (AID 1903)
Settings: SV40 large T antigen ATPase/helicase inhibition assay; at 20 µM; stronger effect = higher value

Large T antigen (Simian virus 40), sequence (P03070 whole entry, looked up): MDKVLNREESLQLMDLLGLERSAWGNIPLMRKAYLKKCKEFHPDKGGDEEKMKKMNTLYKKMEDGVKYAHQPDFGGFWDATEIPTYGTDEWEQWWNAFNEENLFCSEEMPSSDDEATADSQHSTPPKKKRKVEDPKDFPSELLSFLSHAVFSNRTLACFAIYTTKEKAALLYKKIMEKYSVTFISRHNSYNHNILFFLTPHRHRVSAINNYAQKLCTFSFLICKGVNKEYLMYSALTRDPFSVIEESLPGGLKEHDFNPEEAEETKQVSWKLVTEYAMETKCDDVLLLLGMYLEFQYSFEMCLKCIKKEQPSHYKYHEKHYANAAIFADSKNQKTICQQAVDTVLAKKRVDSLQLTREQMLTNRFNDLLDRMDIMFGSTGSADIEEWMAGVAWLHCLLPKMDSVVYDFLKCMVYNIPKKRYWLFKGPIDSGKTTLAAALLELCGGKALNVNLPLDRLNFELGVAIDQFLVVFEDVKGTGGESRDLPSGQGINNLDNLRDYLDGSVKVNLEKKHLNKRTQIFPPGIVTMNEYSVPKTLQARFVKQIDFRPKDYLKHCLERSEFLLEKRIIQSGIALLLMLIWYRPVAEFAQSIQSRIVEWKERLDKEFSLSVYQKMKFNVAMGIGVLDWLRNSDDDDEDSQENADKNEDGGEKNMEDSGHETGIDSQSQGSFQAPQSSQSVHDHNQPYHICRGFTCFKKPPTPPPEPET

inhibition, inactive:
CC(C)c1cc2cc3ccc(=O)oc3cc2o1 4.47%, COc1cc2ccc(=O)oc2cc1O 2.12%, O=C1CCCc2[nH]nc(-c3cccnc3)c21 12%, Cc1c(Br)c(=O)oc2c(Br)c(O)ccc12 23.7%, Cc1c(C)c2cc(Cl)c(O)c(CN(C)C)c2oc1=O 6.8%, C/C(=N\N=C\c1ccccc1F)c1nnn(-c2nonc2N)c1C -1.72%, O=C(NCc1ccc(Cl)cc1)c1cnn2ccccc12 3.57%, O=C(Nc1ccc(Nc2ccccc2)cc1)c1ccccc1 16.9%, O=C(Nc1ccc(F)cc1)N1CCOCC1 0.68%, CCC(=O)Nc1ccc(Nc2ccccc2)cc1 33.2%, O=C(Nc1ccccc1)N1CCOCC1 12.8%, O=C(Nc1ccccc1)Nc1ccc(Nc2ccccc2)cc1 25.8%, CC(=O)Nc1ccc(Nc2ccccc2)cc1 23.7%, O=C(O)C1CCCCC1C(=O)Nc1ccc(-c2ccccc2)cc1 (configuration not stated) -3.79%, O=C(O)C1CCCCC1C(=O)Nc1ccccc1Nc1ccccc1 (configuration not stated) 20.9%, CC(=O)COc1ccc2c(c1C)O/C(=C\c1ccco1)C2=O 35.5%, CCN1C(=O)CC(c2ccc(OC(C)C)cc2)C1=O (configuration not stated) -0.45%, CC[C@H](C)[C@H](NC(N)=O)C(=O)Nc1ccc(NC(C)=O)cc1 9.4%, CCOC(=O)c1cnc(N)nc1C(F)(F)F -4.94%, O=C(COC(=O)c1ccc2c(c1)OCCO2)Nc1cc(S(=O)(=O)N2CCOCC2)ccc1Cl 12.3%, COCCn1c(N2CCCC2)nc2c1c(=O)[nH]c(=O)n2C 5.19%, Cc1ccc(-c2nnc(CCC(=O)N(C)Cc3nccs3)o2)s1 -8.55%, Nc1ccc(S(=O)(=O)c2ccc(N)c(N)c2)cc1 20.9%, Nc1cccc(S(=O)(=O)c2ccc(N)c(N)c2)c1 25.5%, O=C(c1cnn2c(C(F)F)cc(-c3ccccc3)nc12)N1CCCCC1c1cccnc1 (configuration not stated) 1.99%, COc1ccc(NC(=O)c2ccc3c(c2)NC(=O)CO3)cc1OC -1.26%, Cc1ccccc1S(=O)(=O)Cc1ccc(C(=O)NC2CC2)o1 11.4%, CCC1=NN2C(=N)/C(=C/c3ccc(OS(=O)(=O)c4ccc(C)cc4)c(OC)c3)C(=O)N=C2S1 15.3%, COc1cc(/C=C2\SC(c3ccc(C)cc3)=NC2=O)ccc1O 23.4%, CCOc1cc(/C=C2/C(=N)N3N=C(CC)SC3=NC2=O)ccc1OC(=O)c1ccco1 1.88%, CCC1=NN2C(=N)/C(=C\c3ccc(OCCOc4ccccc4)c(OC)c3)C(=O)N=C2S1 10.4%, COc1cc(/C=C2/C(=N)N3N=C(C)SC3=NC2=O)ccc1OS(=O)(=O)c1ccc(C)cc1 3.08%, COc1cc(/C=C2\C(=N)N3N=C(S(C)(=O)=O)SC3=NC2=O)ccc1OS(=O)(=O)c1ccccc1 26.3%, CC(CCc1ccccc1)C(=O)NO (configuration not stated) -1.59%, Cc1cc(NC(=O)c2cccc(S(=O)(=O)Nc3cccc(C(=O)O)c3)c2)no1 12.5%, CCOc1ccc(N2C(=O)CC(N3CCN(C(=O)CN4CCCC4)CC3)C2=O)cc1 (configuration not stated) 15.8%, CN(C)CCN(C(=O)c1ccc(S(=O)(=O)N(C)C)cc1)c1nc2cc3c(cc2s1)OCCO3 3.41%, Cc1cccc(C(=O)N[C@H](C(=O)NCCc2ccc(S(N)(=O)=O)cc2)C(C)C)c1 9.44%, CCCC(c1nnnn1CS(=O)(=O)c1ccc(C)cc1)N1CCC(C(N)=O)CC1 (configuration not stated) 1.94%, CCOc1ccc(NC(=O)CCn2ccnc2)cc1 2.19%, O=C(CCCCCN1C(=O)c2ccccc2C1=O)NCCc1nc2ccccc2[nH]1 5.03%, COc1ccc(Nc2nc(N3CCN(S(=O)(=O)N(C)C)CC3)nc3ccccc23)cc1 6.91%, COc1ccc(-c2nc(-c3cccs3)c(-c3cccs3)[nH]2)cc1OC 8.77%, Oc1ccc(/C=N/Nc2ccnc3cc(Cl)ccc23)c(O)c1 8.76%, Fc1ccc(/C=N/Nc2nccnc2Cl)cc1 8.81%, Clc1nccnc1N/N=C/c1ccc(Br)cc1 0.07%, Oc1ccc(/C=N/Nc2cccc(Cl)n2)c(O)c1 21.8%, COc1ccc(/C=N/Nc2nccnc2Cl)c(OC)c1 5.32%, Oc1ccccc1/C=N/Nc1nccnc1Cl 0.02%, Cc1cc(C)c(C)c(S(=O)(=O)N2CCSCC2)c1C 8.62%, N#Cc1c(NC(=O)COC(=O)c2ccc(F)cc2)sc2c1CCC2 1.58%, O=C(CSc1nc2c(cnn2-c2ccccc2)c(=O)[nH]1)N1CCCCC1 24.9%, COc1ccc(/C=C(\NC(=O)c2ccc(OC)cc2)C(=O)NC(CCSC)C(=O)O)cc1 (configuration not stated) 9.06%, O=C(Nc1ccccc1)C1CCN(S(=O)(=O)c2ccc3c(c2)OCCO3)CC1 20.4%, NC(=O)CSc1nnc2ccc(-c3ccco3)nn12 16.6%, CCCCn1c(SCC(N)=O)nnc1-c1ccco1 8.33%, Cc1cc(C)c(C(=O)COc2cccnc2[N+](=O)[O-])cc1C -4.61%, O=C(COc1cccnc1[N+](=O)[O-])c1c[nH]c2ccccc12 21.6%, COc1ccc(C2OCC3(O)C(c4ccc(OC)c(OC)c4)OCC23)cc1OC (configuration not stated) 4.9%, C/C(=N/NS(=O)(=O)c1ccccc1)c1c[nH]c2ccccc12 31.3%, COc1cc(/C=N/NS(=O)(=O)c2ccc(C)c([N+](=O)[O-])c2)cc([N+](=O)[O-])c1O 24.7%, Cc1ccc(S(=O)(=O)N/N=C/c2ccccc2O)cc1[N+](=O)[O-] 12.5%, CCN(CC)c1ccc(/C=N/NS(=O)(=O)c2cccc([N+](=O)[O-])c2)cc1 10.4%, C/C(=N\NS(=O)(=O)c1ccc([N+](=O)[O-])cc1)c1c[nH]c2ccccc12 34%, CN(C)c1ccc(/C=N/NS(=O)(=O)c2ccc(Br)cc2)cc1 24.5%, COc1ccc(/C=N/NS(=O)(=O)c2ccccc2)cc1OC 13.2%, O=[N+]([O-])c1cccc(/C=N/NS(=O)(=O)c2ccccc2)c1 9.33%, Cc1ccc(C(c2c(C)[nH][nH]c2=O)c2c(C)[nH][nH]c2=O)cc1[N+](=O)[O-] 20.9%, COC(=O)c1cccc(-n2c(C)cc(C=O)c2C)c1C 17.4%, NC(=O)C1CCN(C(=O)c2ccc(Oc3ccccc3)cc2)CC1 13.6%, COC(=O)c1c(S(N)(=O)=O)c2ccccc2n1C 21.9%, Nc1nccnc1C(=O)OCC(=O)N1CCN(S(=O)(=O)c2ccc(Cl)cc2)CC1 15.7%, CC1=NN(c2ccccc2)C(=O)C1N=Nc1ccc(C)cc1 (configuration not stated) -3.33%, CC1=NN(c2ccccc2)C(=O)C1c1ccccc1 (configuration not stated) 31.6%, CCOc1ccccc1NC(=O)COC(=O)CSc1ccc(Cl)cc1 -3.03%, COc1cccc(-c2nn(C)c3sc(C(=O)NCc4ccco4)cc23)c1 16.5%, COc1cc(-c2nc(N)n[nH]2)cc(OC)c1OC 3.91%, CCn1c(-c2cc(OC)c(OC)c(OC)c2)n[nH]c1=S 8.67%, O=C(CNC(=O)c1ccccc1)OCCCOC(=O)CNC(=O)c1ccccc1 8.32%, Cc1cc(C)c(C)c(S(=O)(=O)N2CCN(C(=O)c3ccco3)CC2)c1C 30.6%, O=C(O)c1ccc(-c2nc(-c3ccccc3)c(-c3ccccc3)[nH]2)cc1 13.6%, Fc1ccc(-c2nc(-c3cccs3)[nH]c2-c2ccc(F)cc2)cc1 0.16%, Cn1c(Cc2ccccc2)nnc1SCC(=O)NC1CC1 5.03%, Cc1cc(C)nc(SCCN(C)C)n1 21.5%, Cc1cc(C)nc(SCSc2nc(C)cc(C)n2)n1 1.38%, N#CC1=C(N)C2=CCCC[C@H]2[C@H](c2ccccc2)C1(C#N)C#N 10.5%, N#CC1=C(N)C2=CCCC[C@H]2[C@H](c2ccc(Br)cc2)C1(C#N)C#N 29.5%, COC(=O)C1=C(O)/C(=C\c2cc(C)n(-c3ccccc3F)c2C)N=C1C 8.75%, CCOC(=O)C1=C(O)/C(=C\c2cccc(OC)c2)N=C1C 4.85%, CCOC(=O)C1=C(O)/C(=C\c2cccs2)N=C1C 10.2%, COC(=O)C1=C(O)/C(=C\c2cc(C)n(-c3ccccc3C)c2C)N=C1C 21.4%, Cc1nc2ccccc2c(C)c1CC(=O)N(C)CC(=O)Nc1cccc(F)c1 6.37%, Cc1noc(C)c1C(=O)Nc1nc2ccc(Cl)cc2s1 13.7%, Cc1cc(C)nc(SCC(=O)N2CCCCC2)n1 24.1%, O=C1CCCC(=O)N1c1ccc(O)cc1 12.2%, O=C1c2ccc3c4c(ccc(c24)C(=O)N1c1ccc(O)cc1)C(=O)N(c1ccc(O)cc1)C3=O 2.8%, O=C(NC1CC1)C1=C[C@@H](c2ccccc2)C[C@@H](OCCCCO)O1 5.56%
